Screening results as filed in PubChem.
PAFAH1B3 inh – inhibitors of human PAFAH1B3. AID 492972. actives 0.28% (n = 340,000). Q15102. inhibition, % at 3.39 µM. recombinant PAFAH1B3, FP-rhodamine probe, fluorescence polarization;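 active = inhibition above the screen-wide average of all tested compounds plus 3 SD, cut at about 25% in these data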
ATG4B inh – inhibitors of human ATG4B cysteine protease; Q9Y4P1; ATG4B cleavage of LC3-PLA2, NBD-HPC fluorescence, 1 h; inhibition, % at 8.33 µM; actives 0.51% (n = 340,000); in the data active = inhibition above about 40%
PAFAH1B2 inh – PAFAH1B2 (human) inhibition | P68402 | recombinant PAFAH1B2, FP-rhodamine activity probe, fluorescence polarization | inhibition, % at 3.39 µM | actives 1.2% (n = 340,000);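 active = inhibition above the mean of all tested compounds plus 3 SD, cut at about 24% in these data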
Target sequence (P68402 whole entry, looked up): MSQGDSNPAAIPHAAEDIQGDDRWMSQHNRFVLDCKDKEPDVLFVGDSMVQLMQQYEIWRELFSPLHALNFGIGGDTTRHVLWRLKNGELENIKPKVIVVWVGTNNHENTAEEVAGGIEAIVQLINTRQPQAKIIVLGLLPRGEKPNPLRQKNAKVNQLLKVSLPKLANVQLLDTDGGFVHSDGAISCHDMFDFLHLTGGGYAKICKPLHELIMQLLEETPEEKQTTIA
PAFAH2 inh – PAFAH2 (human) inhibition | recombinant PAFAH2, FP-rhodamine activity probe, fluorescence polarization | actives 0.99% (n = 340,000) | AID 492956 | inhibition, % at 3.39 µM | Q99487;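 active = inhibition above the mean over all tested compounds plus 3 SD, cut at about 30% in these data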;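 note: inhibitors block probe labeling of enzyme so polarization drops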
DAGLB inhibitor – blocks human DAGLB lipase activity | actives 0.059% (n = 340,000) | inhibition, % at 5.17 µM | AID 504411 | HEK293T DAGLB membrane lysate, EnzChek fluorogenic substrate; in the data active = inhibition above about 34%
pPAFAH inh – pPAFAH (human) enzyme inhibition; actives 1.5% (n = 330,000); Q13093; recombinant pPAFAH, FP-rhodamine probe fluorescence polarization; inhibition, % at 3.39 µM;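 active = inhibition above the mean inhibition across the screen plus 3 SD, cut at about 25% in these data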;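 note: inhibitors block binding of the rhodamine activity-based probe so polarization drops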
Target sequence (Q13093 whole entry, looked up): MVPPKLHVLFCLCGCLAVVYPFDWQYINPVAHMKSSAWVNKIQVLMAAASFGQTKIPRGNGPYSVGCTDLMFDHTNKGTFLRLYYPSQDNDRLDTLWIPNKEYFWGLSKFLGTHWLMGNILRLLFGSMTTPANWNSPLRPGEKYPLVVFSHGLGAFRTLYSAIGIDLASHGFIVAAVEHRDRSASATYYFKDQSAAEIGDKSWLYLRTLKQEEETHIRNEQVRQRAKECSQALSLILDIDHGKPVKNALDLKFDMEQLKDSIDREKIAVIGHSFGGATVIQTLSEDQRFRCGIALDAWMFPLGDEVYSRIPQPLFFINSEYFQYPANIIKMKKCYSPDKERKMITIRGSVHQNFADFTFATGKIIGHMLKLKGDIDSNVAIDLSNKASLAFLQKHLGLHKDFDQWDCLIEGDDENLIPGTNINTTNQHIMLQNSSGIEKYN
ATG4B conf – ATG4B (human) inhibition, single-dose confirmed; shares compounds with ATG4B inh; ATG4B protease fluorescent substrate cleavage assay; inhibition, % at 8.33 µM; actives 92% (n = 320); AID 504757; in the data active = inhibition above about 39%
PLA2 ctr – counter-screen for ATG4B inhibitors: human phospholipase A2. shares compounds with ATG4B inh. purified PLA2, NBD-C6-HPC fluorescence, 45 min. inhibition, % at 8.33 µM. actives 66% (n = 1,600). AID 588402; in the data active = inhibition above about 50%
A number is an active result; 0 = inactive; - = no result shown. The list is not random: actives were taken first. Their share in the collection is about 3%.

SMILES | PAFAH1B3 inh | ATG4B inh | PAFAH1B2 inh | PAFAH2 inh | DAGLB inhibitor | pPAFAH inh | PLA2 ctr | others
CC1CC(NC(=O)CC#N)CC(C)(C)C1 (stereo not drawn) | 0 | 0 | 0 | 0 | 0 | 0 | -
CN1CCSc2ccc(C(=O)NCc3cccc(Br)c3)cc21 | 0 | 41 | 0 | 0 | 0 | 0 | 57
CN(C(=O)CSc1nc(-c2cccs2)nc2ccccc12)C1CCS(=O)(=O)C1 (stereo not drawn) | 0 | 0 | 0 | 0 | 0 | 0 | -
CC(C)(C)c1ccc(OC(=O)c2ccccc2)cc1 | 0 | 67.5 | 0 | 0 | 0 | 0 | 64.3
Cc1cc(NC(=O)C2CC(=O)N(c3ccccc3Cl)C2)no1 (stereo not drawn) | 0 | 0 | 0 | 0 | 0 | 0 | -
Cc1cnc(NC(=O)c2ccc3ncsc3c2)s1 | 0 | 0 | 0 | 0 | 0 | - | -
O=C(NCCc1ccc(F)cc1)Nc1ccccc1Cl | 0 | 0 | 0 | 0 | 0 | - | -
COc1ccc(C)cc1N1C(=N)/C(=C2/Nc3ccccc3S2)C(c2ccccc2)C1=O (stereo not drawn) | 0 | 50 | 0 | 0 | 0 | 0 | 0
O=C(NC1CCc2ccccc21)C1CCN(S(=O)(=O)c2ccc(Cl)cc2)CC1 (stereo not drawn) | 0 | 46 | 0 | 0 | 0 | 0 | 0
Cn1c(COc2ccc(Br)cc2)nnc1SC1CCc2ccccc2C1=O (stereo not drawn) | 0 | 49.5 | 0 | 0 | 0 | 0 | 62.4
Cn1[nH]cc(C=NC(N)=O)c1=O | 0 | 0 | 0 | 0 | 0 | - | -
COc1cc(Cl)c(C)cc1N1C(=O)CN(Cc2ccccc2)C1=S | 0 | 52 | 0 | 0 | 0 | 0 | 69
O=C(O)c1ccc(C[n+]2c(-c3ccccc3)csc2Nc2ccccc2)cc1 | 0 | 42.5 | 0 | 0 | 0 | 0 | 0 | ATG4B conf=83.5
CCCc1cc(C(=O)N(C2CCCCC2)C2CCCCC2)no1 | 0 | 60 | 0 | 0 | 0 | 0 | 72
COc1cccc(C(C)NC(=O)Cc2cccs2)c1 (stereo not drawn) | 0 | 0 | 0 | 0 | 0 | 0 | -
Cc1[nH]c(=S)sc1Cc1ccc(F)cc1 | 0 | 40.0 | 0 | 0 | 0 | 0 | 0
O=C(O)c1cccc(NS(=O)(=O)c2ccc3nnn(O)c3c2)c1 | 0 | 0 | 0 | 0 | 0 | 0 | -
O=C(O)/C=C/c1ccccc1Oc1ccc(Cl)cc1Cl | 0 | 41 | 0 | 0 | 0 | 0 | 0 | ATG4B conf=68
CCc1nn(CCCC(=O)NCc2ccccc2Br)c(=O)c2cc3occc3n12 | 0 | 51 | 0 | 0 | 0 | 0 | 0 | ATG4B conf=66
O=C(c1ccc(OC2CCN(Cc3ccccc3OC(F)F)CC2)cc1)N1CCCC1 | 0 | 42 | 0 | 0 | 0 | 0 | 52
O=C(Nc1cccc(Cl)c1N1CCCC1)c1ccc(Br)o1 | 0 | 56.1 | 0 | 0 | 0 | 0 | 56.0
CCCCn1c(N)c(N(CCOC)C(=O)CSc2n[nH]c(-c3ccc(C)cc3)n2)c(=O)[nH]c1=O | 0 | 0 | 0 | 0 | 0 | 0 | -
CN(c1ccccc1)S(=O)(=O)c1cccc(C(=O)OCC(=O)NCc2ccco2)c1 | 0 | 0 | 0 | 0 | 0 | 0 | -
CC(C)(C)C(=O)CSc1ncnc2sc3c(c12)CCC3 | 0 | - | 0 | 0 | 0 | 0 | 0
COc1ccc(C)cc1S(=O)(=O)N(CC(=O)Nc1cccc([N+](=O)[O-])c1)c1cc(C)cc(C)c1 | 0 | 83 | 0 | 0 | 0 | 0 | 86
SMILES | PAFAH1B3 inh | ATG4B inh | PAFAH1B2 inh | PAFAH2 inh | DAGLB inhibitor | pPAFAH inh | PLA2 ctr | others
CC(C)c1ccc(N2C(=O)CC(Sc3ncn[nH]3)C2=O)cc1 (stereo not drawn) | 0 | 0 | 0 | 0 | 0 | 0 | -
CCc1cc(=O)oc2cc(OCc3ccc(C(=O)O)o3)ccc12 | 0 | 0 | 0 | 0 | 0 | 0 | -
O=C(O)c1oc2ccccc2c1-n1cccc1 | 0 | 57.7 | 0 | 0 | 0 | 0 | 56.6
O=C(Nc1ccc(Cl)cc1)Nc1ccccc1CC[N+](=O)[O-] | 0 | 65.1 | 0 | 0 | 0 | 0 | 70.8
O=Cc1ccc(OCc2cccc(C(F)(F)F)c2)cc1O | 0 | 57 | 0 | 0 | 0 | 0 | 77
Cc1cccc(N2CCN(S(=O)(=O)c3ccc4c(c3)CCN4C(=O)CCC(=O)O)CC2)c1C | 0 | 41 | 0 | 0 | 0 | 0 | 0
N#Cc1c(NC(=O)C2CC(c3ccccc3Cl)=NO2)sc2c1CCC2 (stereo not drawn) | 0 | 50.6 | 0 | 0 | 0 | 0 | 0 | ATG4B conf=63.0
CCOC(=O)c1cc2c(OC)c(OC)ccc2c2[nH]cc(C#N)c(=O)c12 | - | - | - | - | 0 | - | -
CC1CCC(NC(=O)C2CCN(c3c4c(nc5ncnn35)CCC4)CC2)CC1 (stereo not drawn) | 0 | 0 | 0 | 0 | 0 | 0 | -
CCCN(CCC)C(=O)C1CCN(c2ccc(S(=O)(=O)N3CCOCC3)cc2[N+](=O)[O-])CC1 | 0 | 0 | 0 | 0 | 0 | 0 | -
CCSc1nnc(-c2cnn(-c3ccccc3)c2-n2cccc2)n1C | 0 | 0 | 0 | 0 | 0 | 0 | -
COc1ccc(CNCCC2(C(C)C)CCOC(C)(C)C2)cc1 (stereo not drawn) | 0 | 0 | 0 | 0 | 0 | 0 | -
O=C(Nc1cc(S(=O)(=O)Nc2ccc(Cl)cc2)ccc1N1CCCCC1)c1ccc(F)cc1 | 0 | 42 | 0 | 0 | 0 | 0 | 0
CCC(=O)NC(=S)Nc1cccc(Cl)c1N1CCCCC1 | 0 | 41.9 | 0 | 0 | 0 | 0 | 0 | ATG4B conf=60.5
Cc1sc2nc(SCc3nnc(-c4cccs4)o3)n(C3CCCC3)c(=O)c2c1C | 0 | 44 | 0 | 0 | 0 | 0 | 66
Cc1c(Cl)cccc1NC(=O)COC(=O)c1c2c(nc3ccccc13)CCN(Cc1ccccc1)C2 | 0 | 74.1 | 0 | 0 | 0 | 0 | 85.0
CCOC(=O)c1cccc(C2=CC(=O)C[C@H](c3ccc(OC)cc3)C2)c1 | 0 | 0 | 0 | 0 | 0 | 0 | -
O=C(O)c1ccc2c(c1)C(=O)N(c1nccs1)C2=O | 0 | 0 | 0 | 0 | 0 | 0 | -
CCc1ccccc1NC(=O)CN1CCN(CC(=O)Nc2cc(C)ccc2OC)CC1 | 0 | 0 | 0 | 0 | 0 | 0 | -
COC(=O)c1cc(C)nc2c1C(=O)C(=O)C=C2N1CCOCC1 | 73.0 | 75.2 | 28.3 | 55.6 | 0 | 0 | 0 | ATG4B conf=0
Cc1ccc(CS(=O)Cc2ccc(C(=O)NCc3ccccc3Br)o2)cc1 (stereo not drawn) | 0 | 63 | 0 | 0 | 0 | 0 | 69
Cc1nc2ccccc2cc1C(=O)N(C)Cc1ccccc1 | 0 | 0 | 0 | 0 | 0 | 0 | -
Cc1ccc(-c2cc(-c3ccccc3C)[nH]n2)c(O)c1 | 0 | 57.2 | 0 | 0 | 0 | 0 | 74.3
Cc1ccc(C(=O)N/C(=C\c2ccccc2)C(=O)NCCN2CCOCC2)cc1 | 0 | 0 | 0 | 0 | 0 | 0 | -
CC1(C(=O)NCc2ccccn2)C=CCN1C(=O)c1ccccc1 (stereo not drawn) | 0 | 0 | 0 | 0 | 0 | 0 | -
Cc1cccc(N=Nc2c(C)nn(-c3ccccc3)c2N)c1C | 0 | 81.8 | 0 | 0 | 0 | 0 | 89.7
